GLP1R inv ag = inverse agonists of human GLP-1 receptor; P43220; HEK293 GLP-1R CRE-luciferase, luminescence, 24 h; GLP-1R form is constitutively active; Potency, µM (doses to about 38.3 µM), for inactives: at the highest dose activity change, negative = inhibition, hits mostly inhibitors; 1.6% of 410,000 active; also: potency is read from the fitted curve at half-maximal effect; % is scaled to controls: 0 for no effect and ±100 for the full control effect; nearly all actives have a fitted effect of over 55% in size
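HEK293 cells stably co-expressing constitutively active GLP-1R and a cAMP-responsive luciferase reporter were seeded in DMEM with 10% Nu serum, given compounds after 12 h, and incubated 24 h at 37 deg C. Luminescence was then read.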
GLP1R cytotox = cytotoxic in the GLP-1 receptor inverse agonist counter-screen | HEK293 cAMP-luciferase reporter cells, luminescence, 24 h | Potency, µM (series often up to 38.3 µM), for the others: at the top dose activity change, negative = inhibition, usual class: inhibitors | 0.13% of 410,000 active | AID 624418;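 also: loss of luciferase light is scored as toxicity; potency is read from the fitted curve at half-maximal effect; % is scaled to controls: 0 for no effect and ±100 for the full control effect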
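Here, cytotoxicity is scored as loss of luminescence. The MLSMR collection was tested on cells seeded in medium containing 10% Nu serum, with a 24 hr compound exposure preceded by 12 hours of culture.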
TRHR enhancer = TRH receptor (human) allosteric enhancement; P34981; TRHR cells, fluo-8 calcium fluorescence, EC20 TRH enhancement; enhancement, % at 2 µM; 0.66% of 360,000 active; AID 493056; in the data active = enhancement above about 30%; also: 0% is about no effect
Target sequence (P34981 whole entry, looked up): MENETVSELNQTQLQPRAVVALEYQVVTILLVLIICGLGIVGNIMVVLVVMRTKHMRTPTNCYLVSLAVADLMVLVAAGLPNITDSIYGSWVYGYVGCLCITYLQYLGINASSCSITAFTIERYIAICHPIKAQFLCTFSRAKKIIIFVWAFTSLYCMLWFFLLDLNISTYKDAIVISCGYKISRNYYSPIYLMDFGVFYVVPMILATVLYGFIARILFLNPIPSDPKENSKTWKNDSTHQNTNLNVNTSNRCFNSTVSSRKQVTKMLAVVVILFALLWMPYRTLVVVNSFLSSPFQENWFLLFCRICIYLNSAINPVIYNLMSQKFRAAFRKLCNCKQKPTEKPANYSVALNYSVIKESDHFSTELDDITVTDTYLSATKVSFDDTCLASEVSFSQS
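TRHR-expressing cells loaded with fluo-8 calcium dye were read kinetically (ex 480/em 530) during compound addition, then stimulated with an EC20 of TRH (10 nM final). Enhancement of the Gq-mediated intracellular calcium response was scored.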
TRHR agonist = agonists of human TRH receptor. P34981. TRHR cells, calcium flux fluo-8, FDSS agonist mode. activation, % at 2 µM. 0.18% of 360,000 active. AID 493084; in the data active = activation above about 30%; also: 0% is about no effect
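Fluo-8-loaded TRHR cells; 10 s baseline, compound added, kinetic Ca2+ fluorescence read 1/s, agonist mode.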
PTHR1 ag = activates the human parathyroid hormone receptor PTHR1; 0.075% of 410,000 active; Potency, µM (highest dose often 115 µM), for the others: at the top dose activation, hits mostly activators; HEK293 GP2 PTHR1 cells, GloSensor cAMP luminescence, 1 h; Q03431; also: potency is read from the fitted curve at half-maximal effect; nearly all actives have a fitted effect of over 55% in size
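HEK-293-derived GP2 cells expressing PTHR1 and a GloSensor cAMP reporter, 3,000/well, plated overnight, given luciferin plus IBMX (each 0.5 mM as added) for 1 h at 37 °C, then compound for 1 h at 37 °C. Luminescence was read after 15 min at room temperature.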
GLP1R ag = agonists of human GLP-1 receptor; P43220; HEK293 GLP-1R CRE-luciferase, luminescence, 4-6 h; cells express a hypersensitive GLP-1R form; Potency, µM (top dose mostly 45.6 µM), without a hit: at the highest dose activation, actives largely listed as activators; 0.007% of 380,000 active; also: potency is read from the fitted curve at half-maximal effect; % of control where 0% means no effect
* marks the source's active call; other numbers are inactive results; i = inactive; ? = inconclusive; nt = not tested or not shown; [ ] = remark or other dose. An excerpt weighted towards active compounds, which were near 2.4% of everything screened. Unless noted, calls follow the shape of the dose curve; as a rule, active = well fitted curve in the direction sought with a large enough effect; inconclusive = small, poorly fitted or top-dose-only effect, or another doubt; inactive = no such curve, though single readings can be large; an effect the other way counts as inactive or inconclusive.

SMILES	GLP1R inv ag	GLP1R cytotox	TRHR enhancer	TRHR agonist	PTHR1 ag	GLP1R ag
Cc1ccc(S(=O)(=O)NCCC(=O)Nc2ccc(Cl)cc2C(=O)c2ccccc2)cc1	11µM*	11%	4	0	-16%	8%
Cc1cc(N=Nc2ccccc2C)ccc1N	10µM*	-21%	nt	nt	-23%	17%
CCCCCCn1c(N)c(C(=O)NCCN2CCOCC2)c2nc3ccccc3nc21	?	380%	1	2	i	-50%
C=C1Nc2ccccc2C(=O)N1c1ccccc1C	nt	nt	nt	nt	nt	2%
CCOc1ccc(-c2cc(C)[n+](CCc3ccc(OC)c(OC)c3)c(-c3ccc(OCC)cc3)c2)cc1	6.3µM*	?	-7	0	-53%	6%
O=C1C2C3CCC(C3)C2C(=O)N1c1ccc(OS(=O)(=O)c2ccccc2)cc1 (stereo unspecified)	3.2µM*	-4%	-1	0	-92%	10%
Brc1ccc2c(c1)C(OC1CN3CCC1CC3)c1ccccc1CS2 (stereo unspecified)	?	10µM*	1	0	i	-43%
Oc1ccccc1/C=N/NP(=S)(c1ccccc1)c1ccccc1	?	-5%	2	5	-8%	7%
Cc1ccc(OCC(=O)Nc2ccc(Cl)cc2C(=O)c2ccccc2)cc1	7%	2%	0	0	i	-4%
O=C1C2CCCN2C(c2cccs2)N1c1ccccn1 (stereo unspecified)	0%	0%	-7	-1	-10%[57.5 µM]	-2%
O=[N+]([O-])c1cccnc1N1CCC(c2cc(-c3cccc(C(F)(F)F)c3)n[nH]2)CC1	8.9µM*	?	0	0	-4%[57.5 µM]	-5%
CCOc1cc(CNCCc2c[nH]c3ccccc23)cc(Cl)c1OCC	11µM*	?	1	2	i	-5%
COC(=O)C1=C(c2ccc(F)cc2OCc2ccccc2)C[C@@H]2CC[C@H]1N2C(=O)NCc1cccc(C(F)(F)F)c1	5.6µM*	1%	-12	1	-14%	8%
C/C(=N\NP(=S)(c1ccccc1)c1ccccc1)c1ccc(O)cc1O	11µM*	13%	-1	0	-4%	16%
CCn1c(O)c(C=Nc2ccc(N3CCOCC3)c(Br)c2)c(=O)n(CC)c1=S	0%	3%	-2	1	-2%[57.5 µM]	-14%
COC(=O)C1=C(c2ccc(-c3ccccc3)c(F)c2)C[C@@H]2CC[C@H]1N2C(=O)NCCc1ccccc1	?	-8%	5	2	-8%	0%
Cc1cccc(NP(=O)(Oc2ccccc2F)Oc2ccccc2F)c1	11µM*	?	2	0	-3%	-17%
COc1ccc(CCNC(=O)/C=C/c2ccc3ccccc3n2)cc1OC	-1%	?	-3	1	-12%	9%
CCN(CC)C(=O)c1ccc(NC(=O)c2cn(-c3ccccc3)nc2-c2ccc(OC)cc2)cc1	4.5µM*	3%	-2	0	i	9%
O=P(Nc1cccc(F)c1)(Oc1ccccc1F)Oc1ccccc1F	11µM*	-18%	9	1	i	11%
O=C(NCC1=C(c2cccc3ccccc23)C[C@@H]2CC[C@H]1N2Cc1ccco1)c1cccs1	10µM*	?	nt	nt	-12%	-8%
CSc1ccc(C(=O)C2CCCN(Cc3cnc(SC)nc3)C2)cc1 (stereo unspecified)	?	-5%	-1	0	-82%	21%
COc1ccc2sc(-c3ccc(SC)cc3)c(-c3ccc(O)cc3)c2c1	5.6µM*	?	nt	nt	-40%	-5%
Cc1nc2ccccc2c(=O)n1-c1cccc(O)c1	24%	17%	5	0	-20%[57.5 µM]	15%
CCCc1cc(C(=O)Nc2c(C)nn(Cc3ccc(Cl)c(Cl)c3)c2C)no1	10µM*	?	9	-1	-46%	nt
SMILES	GLP1R inv ag	GLP1R cytotox	TRHR enhancer	TRHR agonist	PTHR1 ag	GLP1R ag
COc1ccc(C(CNC(=O)CCc2ccsc2)N(C)C)cc1 (stereo unspecified)	-19%	0%	-1	0	i	6%
COC(=O)C1(C(=O)OC)C[C@H](c2ccc(OC)cc2)N(Cc2ccccc2OC)[C@@H]1c1cccs1	10µM*	1%	nt	nt	-14%	nt
O=C1NC(=O)N(c2ccccc2)C(=O)/C1=C/c1ccc(Sc2ccccc2)o1	-22%	?	-2	2	-13%[57.5 µM]	-2%
Cc1cccc(CN2CCCC(C(=O)c3ccc4c(c3)OCO4)C2)n1 (stereo unspecified)	?	?	24	0	i	7%
COC(=O)C1=C(c2ccc(F)cc2OCc2ccccc2)C[C@@H]2CC[C@H]1N2C(=O)NCCc1ccc(F)cc1	7.1µM*	-14%	-4	1	-5%	0%
O=C1C=Cc2ccccc2C1=O	nt	nt	3	0	nt	nt
On1ccccc1=S	7.9µM*	-4%	-1	3	-84%	-6%
CN1CN(c2cccc([N+](=O)[O-])c2)CN=C1N[N+](=O)[O-]	13%	9%	4	1	-3%	1%
CCOC(=O)[C@]12Cc3cc(C)ccc3[C@H]1N(C(C)C)C(=O)c1ccccc12	?	?	nt	nt	-92%	-32%
CCn1ccnc1CN1CCCC(C(=O)c2ccc(SC)cc2)C1 (stereo unspecified)	?	13µM*	19	0	i	10%
COC(=O)c1ccc(-n2c(C)nc3ccccc3c2=O)cc1	0%	-8%	6	0	i	0%
C=C1C(=O)O[C@@H]2C[C@@H](C)[C@@H]3C=CC(=O)[C@@]3(C)[C@@H](O)[C@H]12	2.5µM*	?	4	0	-54%	-10%
COc1ccc(NC(=O)C(c2ccccc2)n2c(=O)c(-c3cc4ccccc4[nH]3)nc3ccccc32)cc1 (stereo unspecified)	?	i	nt	nt	i	nt

Screening results deposited in PubChem BioAssay by National Center for Advancing Translational Sciences (NCATS).
